# Screening data from PubChem BioAssay.
# Sampled rows, rich in hits. Any-hit rate of the full collection: about 5.3%.
# Measles CPE: protection of cells from measles virus; Measles virus-infected cells, CPE protection, absorbance; 140,000 tested, 1.5% active; protection (pct of control), % at 4 µM; in the data active = protection mostly above about 24%, no sharp cut-off; inactive = mostly below about 26%
# MT1-MMP txn act: activates MT1-MMP transcription; HT1080 MT1-MMP promoter luciferase reporter, luminescence, overnight; stronger effect = higher value; 86,000 tested, 0.16% active; activation factor at 10 µM; AID 750;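 active = activation factor of at least 2 for MT1-MMP transcription at 10 µM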
# PostGolgi ctrl: yeast control strain growth, post-Golgi counter-screen | efflux-deficient yeast background strain, growth absorbance A615, 16 h | inhibition, % at 10 µM | 98,000 tested, 5% active | AID 738
# PostGolgi yeast: growth inhibition of a yeast mutant, post-Golgi transport screen. post-Golgi transport phenotypic cell assay. AID 739. 98,000 tested, 0.9% active. inhibition, % at 10 µM;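 note: yeast cells grown in 1536-well plates; yeast grown about 18 h at 30C before absorbance read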
# * = called active by the depositor; · = no result shown. Cut-off read from the data, not from the text of the source, unless noted: active = inhibition above about 30%; inactive = the rest.
SMILES,Measles CPE,MT1-MMP txn act,PostGolgi ctrl,PostGolgi yeast
COc1ccccc1Cn1c(-c2ccccc2OC)nc2ccccc21,18.5,1,48.5*,6.4
CCCCC(c1nnnn1Cc1ccco1)N1CCN(c2nc3ccccc3s2)CC1 (configuration not stated),1.7,1.1,45.6*,93.6*
O=c1oc2cc(Oc3ccc(C(F)(F)F)cc3[N+](=O)[O-])ccc2c2c1CCC2,7.8,·,·,·
O=C(CNC(=S)N(Cc1ccccc1)Cc1cccnc1)NC1CCCC1,28.2*,·,·,·
COc1cccc(OCc2nc3ccccc3c(=O)n2N)c1,18.1,1.3,30.9*,-21.9
O=C(COC(=O)CCOc1ccccc1)Nc1ncc(Cl)cc1Cl,4.7,·,·,·
CC(NC(=O)c1ccc([N+](=O)[O-])cc1[N+](=O)[O-])c1ccc(-c2ccccc2)cc1 (configuration not stated),40.0*,·,·,·
Cn1c2c(c(=O)n(C)c1=O)C(C(F)(F)F)(C(F)(F)F)N=C(c1ccccc1Cl)N2,11.8,·,21.0,31.0*
Cc1cc2c(cc(C(=O)OCC(=O)NCc3cccs3)n2C(C)C)o1,3.3,0.6,56.7*,10.1
Cc1ccc(CNC(=O)C2(CC(C)C)C=CCN2C(=O)c2ccccc2)o1 (configuration not stated),·,1,·,·
NC(=O)CC[C@@H]1NC(=O)C(Cc2ccc(O)cc2)NC(=O)c2cc([N+](=O)[O-])cc(F)c2NCCC[C@@H](C(N)=O)NC1=O (some centres not stated),11.7,·,·,·
CN(Cc1ccccc1)S(=O)(=O)c1cccc2cccnc12,6.8,0.9,2.2,17.1
On1onc2c3cc(-c4ccccc4)nc3ccc21,11.1,·,94.2*,96.3*
COc1cccc(-n2c(COc3ccc(C)cc3)nnc2SCC(=O)O)c1,13.7,1.1,8.4,3.8
O=C(CN1CCN(S(=O)(=O)c2ccc(Br)cc2)CC1)Nc1ccccc1F,12.0,1.1,53.6*,-13.7
O=C(CCn1c2c(c3ccccc31)CCCC2)NNC(=O)c1ccccc1[N+](=O)[O-],9.4,·,·,·
CCn1c(CSc2nccn2C)nc2cc(C(=O)O)ccc21,50.9*,1.1,2.6,-0.7
COc1cc2c(cc1NC(=O)CSc1nc3ccccc3[nH]1)oc1ccccc12,10.8,·,74.5*,2.4
O=C(NS(=O)(=O)c1ccc(NC(=O)C2CCCO2)cc1)c1ccccc1 (configuration not stated),2.1,0.9,6.3,6.0
Cc1ccc(NC(=O)COC(=O)Cn2nc(C)c([N+](=O)[O-])c2C)c([N+](=O)[O-])c1,39.7*,·,·,·
COc1ccc2c(c1)C(C)=CC(C)(C)N2C(=O)CSc1nnc(-c2ccc(C)cc2)o1,6.6,1,20.9,52.0*
COc1ccc(OC)c(S(=O)(=O)n2cnc3cc(C)c(C)cc32)c1,8.7,1.2,30.1*,5.3
Cc1ccc(SC(C)C(=O)Nc2ncn[nH]2)cc1 (configuration not stated),8.2,1.1,-4.2,41.6*
Cc1ccccc1S(=O)(=O)Cc1ccc(C(=O)N2CCN(c3cccc(C)c3C)CC2)o1,16.7,0.5,38.2*,0.3
O=C(CCS(=O)(=O)Cc1ccccc1)NCC1CCCO1 (configuration not stated),1.6,1,34.0*,-4.2
SMILES,Measles CPE,MT1-MMP txn act,PostGolgi ctrl,PostGolgi yeast
Cc1ccc(NC(=O)CN(C)S(=O)(=O)c2cccc3cccnc23)cc1,49.3*,1,-0.7,-8.6
O=C1CC(NC23CC4CC(CC(C4)C2)C3)C(=O)N1c1ccc2c(c1)OCO2 (configuration not stated),31.5*,1.2,23.1,-4.1
COc1cc(NC(=O)CSc2nnnn2-c2ccccc2)cc(OC)c1OC,104.2*,1.2,2.4,-4.8
Cc1cc(C)cc(-n2nnnc2SCC(=O)N2CCOCC2)c1,3.2,1.1,·,·
CC(C(=O)Nc1sc2c(c1C(=O)NCC1CCCO1)CCC2)N1C(=O)c2ccccc2C1=O (configuration not stated),3.5,·,·,·
Clc1ccc(-c2csc(N3CCSCC3)n2)cc1,24.1,·,·,·
COc1ccc(Cl)cc1NC(=O)CN(C(=O)c1ccco1)C1CCCCC1,7.3,0.9,40.6*,-0.9
CC(C)n1c(Nc2ccccc2)nc2ccccc21,2.5,0.9,1.8,-1.4
Cc1cc(NCCCn2ccnc2)n2c(nc3ccccc32)c1C#N,28.7,1.1,4.8,7.0
Cc1nc2c(-c3ccccc3)c(C)nn2c(C)c1CCC(=O)NC(C)CCc1ccco1 (configuration not stated),3.0,·,12.9,-0.4
O=C(Nc1ccc(F)cc1)NC1(C(=O)NCc2ccco2)CCCCC1,8.4,1,31.5*,4.2
CC(C)C(=O)c1cn(CC(=O)N2CCCc3ccccc32)c2ccccc12,12.9,1.1,22.3,-1.6
COc1cccc(C(=O)N2CCN(S(C)(=O)=O)CC2)c1,4.5,1.5,9.7,0.5
COC(=O)c1n[nH]nc1-c1ccccc1,8.2,·,·,·
c1ccc(-c2nnc(CSc3nc4ccccc4[nH]3)o2)cc1,33.4*,1,19.2,1.3
COc1ccc(C(=O)CC(=O)C(=O)NCCc2cccc(C)c2)cc1,3.3,·,·,·
C=C(C)C1CC=C(C)/C(=N\NC(=S)Nc2ccc(C)cc2)C1 (configuration not stated),4.8,·,·,·
O=C(c1cnn2c1NC(c1ccco1)CC2C(F)(F)F)N1CCN(c2cccc(Cl)c2)CC1 (configuration not stated),23.2,1.2,65.3*,1.4
Cc1ccc(NC(=S)NNC(=O)c2c(Cl)c(C)nn2C)cc1,8.8,·,·,·
Cc1ccc(-c2c3c(=O)n(C)c(=O)n(C)c3cn2Cc2ccccc2)cc1,38.0*,1.1,17.3,-2.5
Fc1ccc(-c2ccnc3nc(N4CCOCC4)nn23)cc1,8.0,·,4.7,-9.6
CCCOc1ccc(N2C(=O)C3ON(c4ccccc4)C(CCC)C3C2=O)cc1 (configuration not stated),25.5*,1.1,-4.7,3.0
Cc1cc(C)nc(NS(=O)(=O)c2ccc(NC(=O)C3(c4ccccc4)CCCC3)cc2)n1,5.5,·,·,·
COc1ccc(C(=O)Nc2cc(C(F)(F)F)ccc2Cl)cc1OC,12.9,·,8.7,2.9
CCc1cccc(C)c1NC(=O)C1CN(S(=O)(=O)c2ccccc2)CCN1S(=O)(=O)c1ccccc1 (configuration not stated),3.6,·,·,·
SMILES,Measles CPE,MT1-MMP txn act,PostGolgi ctrl,PostGolgi yeast
COC(=O)c1ccc(C23CC4(C2)[C@H](CN(CC2CCCCC2)[C@@H]4c2ccccc2)C3c2ccccc2)cc1 (some centres not stated),·,1,·,·
O=C(NCCCN1CCCC1=O)c1cccc(C(F)(F)F)c1,3.2,·,35.1*,-5.0
CC(C)c1nc2oc3c(NCC4CCCO4)ncnc3c2c2c1COC(C)(C)C2 (configuration not stated),26.9,1.1,34.5*,12.8
O=C(Cc1ccccc1)NCC1CCCO1 (configuration not stated),0.7,1.1,-0.5,0.2
COc1cccc(NC(=S)NCc2cccs2)c1,8.1,·,·,·
COc1ccc(O)c(-c2c(-c3ccc(Cl)cc3)n[nH]c2C)c1,7.5,0.9,26.1,-3.6
O=C(Cc1ccccc1)NCCn1ccc2ccccc21,3.2,1.1,27.4,8.6
COc1ccc(-n2ncc3c(NCCCn4ccnc4)ncnc32)cc1,65.8*,1.7,3.8,-6.9
COc1cccc(NC(=O)C(=O)N/N=C/c2cc(C)n(-c3ccc(Cl)c(Cl)c3)c2C)c1,11.1,·,-7.1,-1.6
